Out of some 5,500 compounds screened, about 2,000 (36%) were called active. About 18% were inconclusive and are not listed. Cut-off read from the data, not from the text of the source: active = normalized growth mostly below about 0.91 (no sharp cut-off); inconclusive = no clear call, values can overlap the other calls; inactive = mostly above about 0.92. The list shows a part of the results.
Assay: chemical genetic growth profiling, strain panel (AID 1159580);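 note: tested at 20 µM; growth read once vehicle control cultures reached saturation at 30 °C; 1 = growth at the plate median or of vehicle wells; lower values mean less growth of the strain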
Conditions: S. cerevisiae deletion strains, growth OD

Measured: normalized growth

OC(CCN1CCCCC1)(c1ccccc1)C1CC2C=CC1C2 (centres undefined)
inactive: locus YAL021C, strain ccr4, active compounds read low 1.01 | locus YAL026C, strain drs2, active compounds read low 1 | locus YAL030W, strain snc1, active compounds read low 1.02 | locus YBL061C, strain skt5, active compounds read low 1.02 | locus YBR009C, strain hhf1, active compounds read low 0.985 | locus YBR023C, strain chs3, active compounds read low 0.999 | locus YBR171W, strain sec66, active compounds read low 1 | locus YBR231C, strain swc5, active compounds read low 0.999 | locus YBR279W, strain paf1, active compounds read low 0.99 | locus YCL011C, strain gbp2, active compounds read low 1.01 | locus YCL016C, strain dcc1, active compounds read low 1.04 | locus YCL061C, strain MRC1, active compounds read low 0.996 | locus YCL069W, strain vba3, active compounds read low 0.977 | locus YCR088W, strain abp1, active compounds read low 1 | locus YDL005C, strain med2, active compounds read low 1 | locus YDL040C, strain nat1, active compounds read low 1 | locus YDR001C, strain nth1, active compounds read low 0.997 | locus YDR069C, strain doa4, active compounds read low 1.02 | locus YDR137W, strain rgp1, active compounds read low 1.01 | locus YDR159W, strain sac3, active compounds read low 0.992 | locus YDR195W, strain ref2 1.01 | locus YDR297W, strain sur2, active compounds read low 1 | locus YDR334W, strain swr1, active compounds read low 0.965 | locus YDR335W, strain msn5, active compounds read low 1 | locus YDR392W, strain spt3, active compounds read low 1.03 | locus YEL003W, strain gim4, active compounds read low 0.993 | locus YEL037C, strain rad23, active compounds read low 0.988 | locus YEL061C, strain CIN8 (second series), active compounds read low 0.983 | locus YER015W, strain faa2, active compounds read low 1 | locus YER016W, strain bim1, active compounds read low 1.03 | locus YER111C, strain swi4, active compounds read low 1 | locus YER155C, strain BEM2 (second series), active compounds read low 1.01 | locus YFR010W, strain ubp6, active compounds read low 0.966 | locus YGL167C, strain pmr1, active compounds read low 1 | locus YGL173C, strain kem1, active compounds read low 1.01 | locus YGL227W, strain vid30, active compounds read low 0.989 | locus YGL240W, strain doc1, active compounds read low 0.994 | locus YGL253W, strain hxk2, active compounds read low 1.01 | locus YHR013C, strain ard1, active compounds read low 1.03 | locus YHR027C, strain rpn1, active compounds read low 0.991 | locus YHR030C, strain SLT2, active compounds read low 0.977 | locus YHR079C, strain IRE1, active compounds read low 0.996 | locus YHR142W, strain chs7, active compounds read low 1 | locus YJL092W, strain hpr5, active compounds read low 1.01 | locus YJL095W, strain BCK1 (second series), active compounds read low 1 | locus YJL095W, strain BCK1, active compounds read low 0.996 | locus YJL115W, strain asf1, active compounds read low 0.984 | locus YJL129C, strain trk1, active compounds read low 0.987 | locus YJL154C, strain vps35, active compounds read low 0.987 | locus YJL164C, strain tpk1, active compounds read low 0.997 | locus YJL166W, strain qcr8, active compounds read low 0.982 | locus YJR066W, strain TOR1, active compounds read low 0.935 | locus YKL160W, strain elf1, active compounds read low 1.03 | locus YKR026C, strain gcn3, active compounds read low 0.987 | locus YKR091W, strain srl3, active compounds read low 1 | locus YLL001W, strain dnm1, active compounds read low 0.993 | locus YLL026W, active compounds read low 0.997 | locus YLL041C, strain sdh2, active compounds read low 1.03 | locus YLR027C, strain aat2, active compounds read low 1 | locus YLR113W, strain HOG1, active compounds read low 0.987 | locus YLR221C, strain rsa3, active compounds read low 0.993 | locus YLR258W, strain gsy2, active compounds read low 0.998 | locus YLR262C, strain YPT6 (second series), active compounds read low 0.984 | locus YLR320W, strain mms22, active compounds read low 0.979 | locus YLR342W, strain FKS1, active compounds read low 1.01 | locus YLR357W, strain rsc2, active compounds read low 0.995 | locus YLR370C, strain arc18, active compounds read low 1.01 | locus YLR384C, strain iki3, active compounds read low 1.01 | locus YML120C, strain ndi1, active compounds read low 0.981 | locus YMR058W, strain fet3, active compounds read low 1 | locus YMR125W, strain sto1, active compounds read low 0.985 | locus YMR129W, active compounds read low 1 | locus YMR205C, strain PFK2, active compounds read low 1.01 | locus YMR231W, strain pep5, active compounds read low 0.995 | locus YNL071W, strain lat1, active compounds read low 0.985 | locus YNL183C, strain NPR1, active compounds read low 0.951 | locus YNL209W, strain ssb2, active compounds read low 0.995 | locus YNL248C, strain rpa49, active compounds read low 1 | locus YNL322C, strain KRE1 (second series), active compounds read low 0.995 | locus YNR049C, strain mso1, active compounds read low 1.01 | locus YOR001W, strain rrp6, active compounds read low 0.949 | locus YOR070C, strain gyp1, active compounds read low 0.989 | locus YOR080W, strain dia2, active compounds read low 1 | locus YOR083W, strain WHI5, active compounds read low 1.03 | locus YOR106W, strain vam3, active compounds read low 0.995 | locus YOR231W, strain MKK1, active compounds read low 0.991 | locus YOR265W, strain rbl2, active compounds read low 1.01 | locus YOR270C, strain vph1, active compounds read low 0.929 | locus YOR290C, strain snf2, active compounds read low 1.06 | locus YPL051W, strain arl3, active compounds read low 1.01 | locus YPL078C, strain atp4, active compounds read low 1.02 | locus YPL106C, strain sse1, active compounds read low 1.05 | locus YPL240C, strain hsp82, active compounds read low 0.982 | locus YPL256C, strain CLN2, active compounds read low 0.978

— PubChem BioAssay AID1159580 (chemical genetic matrix, 2015)
